# In PubChem BioAssay (EPA / NIEHS):
# Inconclusive results are not listed. The source made the active and inactive calls. Rule for the calls: active = hit-call score of the fitted dose curve at least 0.9, where 1 is the maximum; inconclusive = response in the unintended direction; inactive = score below 0.9.
# Target: human Adrenergic, Alpha 2A Receptor (Adra2A), ADRA2A (gene 150) (UniProt P08913)
# Test: NVS_GPCR_hAdra2A: NovaScreen (NVS) G Protein-Coupled Receptor Assay for human Adrenergic, Alpha 2A Receptor (Adra2A) (AID 2283257)
# Experimental: NVS_GPCR_hAdra2A is a biochemical, single-readout assay that uses extracted gene-proteins from HT29 in a cell-free assay. Measurements were taken 1 hour after chemical dosing in a 48-well plate.NVS_GPCR_hAdra2A is one of one assay component(s) measured or calculated from the NVS_GPCR_hAdra2A assay. It is designed to make measurements of radioligand binding, a form of binding reporter, as detected with scintillation counting signals by Filter-based radiodetection technology.Data from the assay component NVS_GPCR_hAdra2A was analyzed into 1 assay endpoint. This assay endpoint, NVS_GPCR_hAdra2A, was analyzed in the positive analysis fitting direction relative to DMSO as the negative control and baseline of activity. Using a type of binding reporter, loss-of-signal activity can be used to understand changes in the binding as they relate to the gene ADRA2A. Furthermore, this assay endpoint can be referred to as a primary readout, because the performed assay has only produced 1 assay endpoint. To generalize the intended target to other relatable targets, this assay endpoint is annotated to the gpcr intended target family, where the subfamily is rhodopsin-like receptor.
# Binding assays used specific radioligands (tritiated, iodinated) with non-radioactive competitive displacement ligands in agonist or antagonist protocols (as indicated) and various reference compounds and inhibitors to titrate specific binding to receptors and transporters. Most enzyme assays (CYPs, kinases, phosphatases, proteases, HDACs) used recombinant protein and specific substrates (fluorescence mostly, some colorimetric and radioactive) and inhibitors, followed by a biochemical separation of substrate and product. All assays for the biochemical HTS were initially run in duplicate at a single concentration (10 uM for CYP450 assays and 25 uM for all others). […] Each assay was run with positive and negative controls, and concurrent controls on every plate. The follow-up (secondary) screen tested active chemical-pairs in concentration series, as well as a few additional assays not tested in the primary screen, some selected negative inactives, and several cases re-run in the concentration series for confirmatory purposes.
# human Adrenergic, Alpha 2A Receptor (Adra2A), ADRA2A (gene 150), sequence (P08913 whole entry, looked up): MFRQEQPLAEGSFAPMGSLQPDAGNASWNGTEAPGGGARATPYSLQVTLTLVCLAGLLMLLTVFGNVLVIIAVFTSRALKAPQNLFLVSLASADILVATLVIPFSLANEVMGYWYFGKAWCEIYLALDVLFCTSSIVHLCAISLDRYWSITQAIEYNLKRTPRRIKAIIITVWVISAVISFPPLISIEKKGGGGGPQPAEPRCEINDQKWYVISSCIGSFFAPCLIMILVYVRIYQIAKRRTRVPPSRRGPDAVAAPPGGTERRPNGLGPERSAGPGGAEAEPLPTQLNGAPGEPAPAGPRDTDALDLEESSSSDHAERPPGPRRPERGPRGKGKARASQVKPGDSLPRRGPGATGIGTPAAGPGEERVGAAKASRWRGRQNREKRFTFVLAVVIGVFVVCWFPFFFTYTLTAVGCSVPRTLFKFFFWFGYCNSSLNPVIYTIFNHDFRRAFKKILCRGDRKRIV
Structure (SMILES),AC50,outcome
COCCOc1cc2cc(C(=O)NC3CCN(C(C)C)CC3)n(CC(=O)Nc3ccc(Cl)cn3)c2cn1,9.81 µM (active),–
CC[C@H]1CC[C@H](NCc2cc3c(cc2OC)[C@H]2C[C@H]2C(=O)N3C)[C@H](c2ccccc2)N1,4.96 µM (active),–
CCCN(C1CCN(C(=O)C2CCNCC2)CC1)[C@@H]1CCc2ccc(OC)cc2C1,17.4 µM (active),–
O=c1[nH]c2ccc(S(=O)CCN3CCC(Cc4ccc(F)cc4)CC3)cc2o1 (stereo unspecified),0.837 µM (active),–
Nc1ccc(Nc2ccccc2)cc1,9.06 µM (active),–
CCN(C(=O)c1cc(C)cc(OC[C@H](C)Nc2ccncc2)c1)C(C)C,7.91 µM (active),–
O=C(O)CC(O)C(=O)O (stereo unspecified),–,inactive
COc1cccc(-c2ccc(/C=C\CN3CCCCCC3)cc2Cl)c1,8.54 µM (active),–
CCOC(=O)c1ccc(C2CCC(NC[C@H](O)COc3ccc(O)c(NS(C)(=O)=O)c3)CC2)cc1 (stereo partly specified),31.1 µM (active),–
CCOC(=O)COc1ccc2c(c1)CC(NCC(O)c1cccc(Cl)c1)CC2 (stereo unspecified),7.53 µM (active),–
Cc1[nH]cnc1C[C@H]1CCc2c(C)c3ccccc3n2C1=O,0.56 µM (active),–
